Article PMC5540273 (PLoS ONE, 2017)

system: T1, GRK2; conditions: concentration: 1 μM, replicates: in singlicate; n = 1
T1 construct: gene ADRBK1
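Also: KINOMEscan kinase panel screen.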

| SMILES | %Inh [%] |
| --- | --- |
| CCc1nc(-c2cccc(C)c2)c(-c2ccnc(NCc3ccccc3)c2)s1 | 0 |
| CN(C(=O)c1ccc(-c2cc(-c3c[nH]nc3-c3ccccn3)ccn2)cc1)C1CCOCC1 [GW810083] | 18 |
| O=C(NOCC1CC1)c1ccc(F)c(F)c1Nc1ccc(I)cc1Cl | 0 |
| N#Cc1ccc(-c2cc(-c3c[nH]nc3-c3ccccn3)ccn2)cc1 [GW693028] | 0 |
| CN1c2ccc(CNc3ccc(F)cc3)cc2-c2c(cnn2C)S1(=O)=O | 0 |
| O=c1cc(N2CCOCC2)nc2n(Cc3cccc(C(F)(F)F)c3)ccn12 [GSK2297543] | 0 |
| O=C(NCCNc1ccnc(Nc2ccc(F)cc2)n1)Nc1ccccc1F [GSK1379880] | 0 |
| COc1cc2c(cc1OC[C@@H](O)CO)ncc1c3ccc(C#N)cc3[nH]c21 | 13 |
| CCCCCc1nc2c(N)ncnc2n1CCCCC [SKF-97255] | 0 |
| O=C(Nc1cccc(-c2nn3ncccc3c2-c2ccnc(Nc3cccc(C(F)(F)F)c3)n2)c1)c1c(F)cccc1F [GSK299495] | 0 |
| O=c1cc(N2CCOCC2)nc2n(Cc3cccc4ccccc34)ccn12 [GSK2333389] | 0 |
| Cc1c(Cn2c(C)nn3c(=O)cc(N4CCOC(C)C4)nc23)cccc1C(F)(F)F (stereo not drawn) [GSK2344444] | 0 |
| O=C1NC(=O)C(N2CCc3ccccc32)=C1c1cccc(Cl)c1 [SB-408010] | 0 |
| N#Cc1c(N2CCOCC2)sc(-c2ccn[nH]2)c1-c1ccc(Cl)cc1 | 0 |
| Cn1cc(-c2ccc3c(c2)CCN3C(=O)Cc2ccccc2Cl)c2c(N)ncnc21 [GSK2608885] | 0 |
| COc1cc(Nc2nccc(N3CCC(NC(=O)c4cccc(NC(C)=O)c4)C3)n2)cc(OC)c1OC (stereo not drawn) [GSK1379754] | 0 |
| COc1ccc(S(=O)(=O)NC2CCN(c3cc(C)nc(Nc4cccc(C#N)c4)n3)CC2)cc1.O=C(O)C(F)(F)F [GSK1653539] | 0 |
| COc1cc2c(cc1OCCN1CCN(C)CC1)ncc1c3ccc(C#N)cc3[nH]c21 | 0 |
| O=C(Nc1n[nH]c2cc(-c3cccc(F)c3)ccc12)C1CC1 [SB-735464] | 0 |
| Cc1cccc(-c2nc(Nc3ccc4ncsc4c3)c3ccccc3n2)n1 [GW867588] | 9 |
| Nc1nccc(-c2c(-c3ccc(F)cc3)ncn2C2CCN(CC(F)(F)F)CC2)n1 [SB-236560] | 16 |
| COc1ccc(Nc2nccc(N3CCC(NC(=O)Nc4cccc(C(C)=O)c4)C3)n2)cc1 (stereo not drawn) [GSK1379731] | 0 |

system: T2, GRK3; conditions: concentration: 1 μM, replicates: in singlicate; n = 1
T2 construct: gene ADRBK2

| SMILES | %Inh [%] |
| --- | --- |
| O=C(NCCNc1ccnc(Nc2ccc(F)cc2)n1)c1cc2ccccc2s1 [GSK1379874] | 0 |
| Cc1nnc(-c2ccc3occ(-c4ccc(C(C)O)cc4)c3c2)o1 (stereo not drawn) | 12 |
| NS(=O)(=O)CCc1cccc(Nc2nccc(-c3c(-c4cccc(NC(=O)c5c(F)cccc5F)c4)nn4ccccc34)n2)c1 [GSK336735] | 89 |
| NS(=O)(=O)c1cccc(-c2ccc3nccc(-c4cccc(S(N)(=O)=O)c4)c3c2)c1 [GW867253] | 0 |
| Cc1nnc(-c2ccc(C)c(-c3ccc(C(=O)Nc4ccc(NS(C)(=O)=O)cc4)cc3)c2)o1 [GW702865] | 0 |
| Cl.Nc1ncnc2occ(-c3ccc(NC(=O)Nc4cc(C(F)(F)F)ccc4F)cc3)c12 [SB-707548] | 36 |
| O=C(NCCCN1CCOCC1)c1cccc(Nc2nccc(Nc3ccc(Oc4ccccc4)cc3)n2)c1 [GW663929] | 20 |
| O=C(c1ccc(-c2cc(-c3c[nH]nc3-c3ccccn3)ccn2)cc1)N1CCOCC1 [GW812171] | 20 |
| CN1c2ccc(NCc3ccc(F)cc3)cc2-c2c(cnn2C)S1(=O)=O | 0 |
| Cc1nnc(-c2ccc3ncc(-c4ccc(S(C)=O)cc4)n3c2)o1 (stereo not drawn) | 0 |
| COc1cc2ncn(-c3cc(OCc4sccc4Cl)c(C(N)=O)s3)c2cc1OC [GSK448459] | 33 |
| [2H]C([2H])(c1cccc(C(F)(F)F)c1C)n1ccn2c(=O)nc(N3CCOCC3)cc12 [GSK2336394] | 20 |
| Cl.Oc1cccc(Nc2ccnc3cc(-c4ccncc4)ccc23)c1 [GW494601] | 36 |
| CCc1nc(-c2cccc(C)c2)c(-c2ccnc(NCc3ccccc3)c2)s1 | 6 |
| CN(C(=O)c1ccc(-c2cc(-c3c[nH]nc3-c3ccccn3)ccn2)cc1)C1CCOCC1 [GW810083] | 18 |
| O=C(NOCC1CC1)c1ccc(F)c(F)c1Nc1ccc(I)cc1Cl | 0 |
| N#Cc1ccc(-c2cc(-c3c[nH]nc3-c3ccccn3)ccn2)cc1 [GW693028] | 70 |
| CN1c2ccc(CNc3ccc(F)cc3)cc2-c2c(cnn2C)S1(=O)=O | 0 |

| SMILES | %Inh [%] |
| --- | --- |
| O=c1cc(N2CCOCC2)nc2n(Cc3cccc(C(F)(F)F)c3)ccn12 [GSK2297543] | 0 |
| O=C(NCCNc1ccnc(Nc2ccc(F)cc2)n1)Nc1ccccc1F [GSK1379880] | 23 |
| COc1cc2c(cc1OC[C@@H](O)CO)ncc1c3ccc(C#N)cc3[nH]c21 | 0 |
| CCCCCc1nc2c(N)ncnc2n1CCCCC [SKF-97255] | 6 |
| O=C(Nc1cccc(-c2nn3ncccc3c2-c2ccnc(Nc3cccc(C(F)(F)F)c3)n2)c1)c1c(F)cccc1F [GSK299495] | 33 |
| O=c1cc(N2CCOCC2)nc2n(Cc3cccc4ccccc34)ccn12 [GSK2333389] | 0 |
| Cc1c(Cn2c(C)nn3c(=O)cc(N4CCOC(C)C4)nc23)cccc1C(F)(F)F (stereo not drawn) [GSK2344444] | 0 |
| O=C1NC(=O)C(N2CCc3ccccc32)=C1c1cccc(Cl)c1 [SB-408010] | 0 |
| N#Cc1c(N2CCOCC2)sc(-c2ccn[nH]2)c1-c1ccc(Cl)cc1 | 25 |
| Cn1cc(-c2ccc3c(c2)CCN3C(=O)Cc2ccccc2Cl)c2c(N)ncnc21 [GSK2608885] | 0 |
| COc1cc(Nc2nccc(N3CCC(NC(=O)c4cccc(NC(C)=O)c4)C3)n2)cc(OC)c1OC (stereo not drawn) [GSK1379754] | 18 |
| COc1ccc(S(=O)(=O)NC2CCN(c3cc(C)nc(Nc4cccc(C#N)c4)n3)CC2)cc1.O=C(O)C(F)(F)F [GSK1653539] | 0 |
| COc1cc2c(cc1OCCN1CCN(C)CC1)ncc1c3ccc(C#N)cc3[nH]c21 | 0 |
| O=C(Nc1n[nH]c2cc(-c3cccc(F)c3)ccc12)C1CC1 [SB-735464] | 12 |
| Cc1cccc(-c2nc(Nc3ccc4ncsc4c3)c3ccccc3n2)n1 [GW867588] | 0 |
| Nc1nccc(-c2c(-c3ccc(F)cc3)ncn2C2CCN(CC(F)(F)F)CC2)n1 [SB-236560] | 0 |
| COc1ccc(Nc2nccc(N3CCC(NC(=O)Nc4cccc(C(C)=O)c4)C3)n2)cc1 (stereo not drawn) [GSK1379731] | 4 |
